From PubChem BioAssay
Pf gamet viab – P. falciparum stage V gametocyte viability inhibition | P. falciparum stage V gametocytes, ATP luminescence, 24 h | inhibition, % at 10.9 µM | 150,000 compounds, 0.065% hits | AID 743093;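 active = inhibition above the mean plus 3 SD of compounds within the control limits, set per campaign, cut at about 38% in these data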;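 also: 0% = DMSO wells and 100% = medium only without gametocytes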
Bfl-1 Bim block – disrupts Bim binding to human Bfl-1; AID 1008; Bead-based flow cytometry, Bim-Bfl-1 binding inhibition; 190,000 compounds, 0.12% hits; Q16548; inhibition, % at 10 µM;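 also: 0% = wells without compound plus tracer and 100% = blocker peptide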
Bim-Bcl-2 – human Bim-Bcl-2 interaction inhibition. Bead-based flow cytometry, Bim peptide-Bcl-2 binding. inhibition, % at 10 µM. P10415. 190,000 compounds, 0.06% hits; in the data active = inhibition above about 40%; inconclusive = no clear call, values can overlap the other calls;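 also: 0% = no compound wells with probe peptide and 100% = reference peptide inhibitor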
Bim-Bcl-XL – inhibitors of Bim-Bcl-XL interaction, human. Q07817. Bim peptide-Bcl-XL binding, bead flow cytometry, fluorescence. inhibition, % at 10 µM. 190,000 compounds, 0.04% hits
Target sequence (Q07817 whole entry, looked up): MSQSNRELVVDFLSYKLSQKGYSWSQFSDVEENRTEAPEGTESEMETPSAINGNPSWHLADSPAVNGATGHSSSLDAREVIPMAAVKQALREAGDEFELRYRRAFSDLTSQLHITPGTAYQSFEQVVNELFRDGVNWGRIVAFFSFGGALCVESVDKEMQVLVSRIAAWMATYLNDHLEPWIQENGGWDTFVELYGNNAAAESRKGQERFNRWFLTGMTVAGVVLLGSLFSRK
Bim-Bcl-W – human Bim-Bcl-W interaction inhibition; Q92843; 190,000 compounds, 0.02% hits; bead-based flow cytometry, Bim peptide-Bcl-W binding; inhibition, % at 10 µM;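 also: 0% = bound tracer without compound and 100% = peptide blocker; higher means less fluorescent Bim peptide bound to Bcl-W beads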
Target sequence (Q92843 whole entry, looked up): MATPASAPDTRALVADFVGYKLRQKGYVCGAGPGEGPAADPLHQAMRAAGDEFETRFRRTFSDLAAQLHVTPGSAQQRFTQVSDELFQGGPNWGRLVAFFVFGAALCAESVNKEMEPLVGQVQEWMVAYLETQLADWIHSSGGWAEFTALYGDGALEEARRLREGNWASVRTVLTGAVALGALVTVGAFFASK
Bim-Bcl-B – inhibitors of Bim-Bcl-B interaction, human; Q9HD36; bead-based flow cytometry, Bim peptide-Bcl-B binding; inhibition, % at 10 µM; 190,000 compounds, 0.073% hits; AID 951;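 also: 0% = tracer peptide without compound and 100% = reference inhibitor peptide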
* marks the source's active call; other numbers are inactive results; ? = inconclusive; · = no result given. This is a sample that favours compounds with a hit; in the whole collection about 0.2% have one here. Rule as the data show it, unless noted: active = inhibition above about 40%.

SMILES	Pf gamet viab	Bfl-1 Bim block	Bim-Bcl-2	Bim-Bcl-XL	Bim-Bcl-W	Bim-Bcl-B
COc1ccc(CCNc2nc(=S)[nH]c3cc(OC)c(OC)cc23)cc1OC	·	14	14	48*	28	10
CN(C)c1ccc(/C=N/N2C(=O)c3ccccc3C2=O)cc1	-3	·	·	·	·	·
O=C(Cc1ccccc1)Nc1ccc(NC(=O)c2ccccc2)c(Cl)c1	11	·	·	·	·	·
O=C1c2ccccc2-c2onc3ccc(NCCCn4ccnc4)c1c23	·	79*	88*	100*	94*	92*
COc1ccc2c3c(cccc13)N(C)N=C2C	12	73*	40*	27	70*	26
Cc1ccc(N=C2NC(=O)/C(=C/C=C/c3ccco3)S2)cc1	·	52*	20	4	15	0
C/C(=N\NC(=O)Cc1cccn1C)c1ccc2ccccc2c1	-7	15	50*	29	19	46*
O=[N+]([O-])c1cccc(-c2ccc3nnc(SCc4cccnc4)n3n2)c1	0	·	·	·	·	·
Cc1ccc(/C=C(\C#N)C(=O)N2CCCC2)c(C)c1	·	4	4	-2	-1	2
Cc1nc(SCc2nc3ccc(C(=O)c4ccccc4)cc3[nH]2)c2oc3ccccc3c2n1	-9	·	·	·	·	·
CC(C)CC(=O)OCc1cn(-c2ccccc2)nn1	·	58*	83*	10	1	80*
COc1cc(CNc2ccc(N3CCCC3)cc2)ccc1OCc1ccccc1	-9	47*	24	3	32	0
Cc1nc2sccc2c(=O)n1N	8	-5	-1	-3	-1	0
CC1CC(N(C(=O)c2ccccc2Cl)c2ccccc2)c2ccccc2N1 (configuration not stated)	-46	1	-2	-4	-1	-6
Cc1ccc(NC(=S)N2CCn3cccc3C2c2cccnc2)cc1 (configuration not stated)	·	-1	-1	-4	-1	18
CC(C)c1ccc(S(=O)(=O)/N=C2/C=CC(=O)c3ccccc32)cc1	·	42*	6	1	9	-16
O=C1Nc2ccc([N+](=O)[O-])cc2OC1CCN1CCN(Cc2ccc3c(c2)OCO3)CC1 (configuration not stated)	-7	47*	72*	0	-2	73*
CCN(Cc1cc(=O)n2ccsc2n1)c1cccc2ccccc12	-32	-10	-11	-10	-8	-13
CC(OC(=O)c1ccccc1NCc1ccco1)C(=O)Nc1ncc(Cl)cc1Cl (configuration not stated)	8	2	1	0	2	3
CCn1c(-c2nn(-c3ccc(C)cc3)ccc2=O)n[nH]c1=S	11	-4	0	-3	-1	-5
Cc1c(N2C(=O)c3ccc4c5c(ccc(c35)C2=O)CC4)c(=O)n(-c2ccccc2)n1C	·	3	17	4	5	58*
COc1ccc(Nc2nc(-c3cccs3)nc3ccccc23)cc1S(=O)(=O)N1CCOCC1	-26	·	·	·	·	·
Cc1ccc(NC(=O)c2[nH]cnc2C(=O)NN)cc1	40*	0	-2	0	-2	-2
C(=N\Nc1nc2ccccc2[nH]1)/c1ccncc1	-18	-2	1	0	0	4
COc1ccccc1-c1cc2nc(C)c(CCC(=O)NCc3ccc(F)cc3)c(C)n2n1	-12	·	·	·	·	·
SMILES	Pf gamet viab	Bfl-1 Bim block	Bim-Bcl-2	Bim-Bcl-XL	Bim-Bcl-W	Bim-Bcl-B
Cc1[nH]c2ccccc2c1C(=O)COC(=O)c1c(-c2c(F)cccc2Cl)noc1C	-17	43*	28	41*	29	21
O=C(O)CC1(CC(=O)Nc2ccc(F)c(Cl)c2)CCCCC1	-24	·	·	·	·	·
C=C1C[C@H](O[C@@H]2O[C@H](CO)[C@@H](O)[C@H](O)[C@H]2O)[C@@H]2[C@H](OC(=O)[C@H]2C)[C@H]2[C@H](C)[C@H](O)C[C@@H]12	-31	·	·	·	·	·
COCCN=c1scc(-c2ccccc2)n1/N=C/c1c[nH]c2ccccc12	-2	-15	-8	-10	-6	-13
CCOc1cccc(CN2CCCC(CNC(=O)c3cccc(OC)c3OC)C2)c1 (configuration not stated)	1	·	·	·	·	·
COc1ccc(C(=O)Oc2ccc(/C=N/O)cc2)cc1	40*	-9	-6	-11	4	-5
COc1ccc(NC(=O)Cc2coc3cc(C)c(C(C)C)cc23)cc1S(=O)(=O)N1CCOCC1	14	6	0	1	0	6
CC1C=CCC2C(=O)N(c3ccccc3OC(=O)c3cccs3)C(=O)C12 (configuration not stated)	·	-9	-6	-3	-1	-3
CCOC(=O)c1cc2c(=O)n3cccc(C)c3nc2n(Cc2ccco2)c1=NC(=O)c1cccnc1	·	40*	14	9	20	12
CN(c1ccccc1)c1nccc(=O)[nH]1	-19	·	·	·	·	·
FC(F)(F)c1nc(=S)c2ccccc2[nH]1	·	9	6	6	1	-4
O=C1NC(Cc2ccccc2)c2nc3cc(Cl)ccc3c(=O)n2-c2ccccc21 (configuration not stated)	-6	·	·	·	·	·
Cc1cccc2c(N)c3c(nc12)CCCC3 (tested in a mixture with another compound)	43*	-2	2	1	-1	-1
Cc1nc(=S)c2ccccc2[nH]1	·	68*	87*	15	11	85*
CCN1/C(=C/c2ccc3cc(C)ccc3[n+]2CC)Sc2ccccc21	5	14	15	13	5	-22
O=C(COC(=O)CSc1ccc2ccccc2c1)NCc1ccc2c(c1)OCO2	48*	-4	-3	-4	-5	-8
COc1ccc(C(=S)N2CCCCCC2)cc1	·	52*	37	53*	46*	38
CCC(/C=C1\Sc2ccc(OC)cc2N1CCO)=C\c1sc2ccc(OC)cc2[n+]1CCO	5	62*	60*	51*	40*	14
COc1ccccc1N=c1oc2cc(O)ccc2cc1C(=O)NCC1CCCO1 (configuration not stated)	24	0	-3	-1	0	-1
CCc1ccc(-c2cc(C(=O)Nn3cnnc3)c3ccccc3n2)cc1	39*	-1	0	-1	-1	-1
COC(=O)c1c(-c2ccc(OC)cc2)sc2ccc(OC)cc12	-9	·	·	·	·	·
Clc1nc2ccccc2cc1/C=N/Nc1nc2ccccc2[nH]1	-5	69*	93*	58*	58*	94*
O=C(c1ccccc1NS(=O)(=O)c1ccc(Br)s1)N1CCCC1	-11	49*	27	38	31	-3
COc1ccc(C(C)NS(=O)(=O)Cc2ccccc2)cc1 (configuration not stated)	-10	·	·	·	·	·
CCC(C)Sc1nc2c(c(=O)[nH]c(=O)n2C)n1CC(O)COc1ccccc1C (configuration not stated)	39*	17	6	-12	-13	-86
CCCCCNC(=O)C(=O)C1C(=O)Nc2ccccc21 (configuration not stated)	1	·	·	·	·	·
